# Source: PubChem
# Compounds with a hit are over-represented: about 9% of the library has one in this group of screens.
# PLK1 PBD block = PLK1 (human) polo-box domain binding inhibition. Potency, µM, without a hit: max response, negative = inhibition, most hits filed as inhibitors. AID 720504. Plk1 PBD binding of FITC phosphopeptide, fluorescence polarization. actives 2.8% (n = 360,000); note: series mostly up to about 57 µM; % is set by controls: 0 for no effect and ±100 for the full control effect; nearly all actives have a fitted effect of over 65% in size
# JMJD2A Tudor = inhibitors of human JMJD2A Tudor domain | AlphaScreen JMJD2A-Tudor / H3K4me3 peptide binding | Potency, µM (series often up to 114 µM), for the others: at the highest dose activity change, negative = inhibition, usual class: inhibitors | actives 4.4% (n = 390,000) | AID 504339; note: % is set by controls: 0 for no effect and ±100 for the full control effect; nearly all actives have a fitted effect of over 50% in size
# BAZ2B inh = blocks human BAZ2B | actives 4.4% (n = 360,000) | Potency, µM (series often up to 114 µM), for inactives: at the top dose activity change, negative = inhibition, usual class: inhibitors | AlphaScreen BAZ2B-H3K14Ac peptide displacement | AID 504333; note: % is set by controls: 0 for no effect and ±100 for the full control effect; nearly all actives have a fitted effect of over 60% in size
#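 BAZ2B (50 nM) with biotin-H3(5-23)K14Ac peptide (50 nM) in PBS pH 7.4, 0.01% Tween-20, preformed 30 min, then compound 30 min at room temperature; top concentration 110uM. AlphaScreen streptavidin donor/nickel chelate acceptor beads (10 ug/mL final), 20 min dark, signal read.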
# G9a block = G9a (human) methyltransferase inhibition. AID 504332. Potency, µM (series often up to 102 µM), inactives show top-dose activity, negative = inhibition, usual class: inhibitors. actives 8.8% (n = 350,000). G9a H3K9 monomethylation, AlphaScreen, 2 h; note: % is set by controls: 0 for no effect and ±100 for the full control effect; nearly all actives have a fitted effect of over 75% in size
# Target sequence (Q96KQ7 913-1193 limits assumed): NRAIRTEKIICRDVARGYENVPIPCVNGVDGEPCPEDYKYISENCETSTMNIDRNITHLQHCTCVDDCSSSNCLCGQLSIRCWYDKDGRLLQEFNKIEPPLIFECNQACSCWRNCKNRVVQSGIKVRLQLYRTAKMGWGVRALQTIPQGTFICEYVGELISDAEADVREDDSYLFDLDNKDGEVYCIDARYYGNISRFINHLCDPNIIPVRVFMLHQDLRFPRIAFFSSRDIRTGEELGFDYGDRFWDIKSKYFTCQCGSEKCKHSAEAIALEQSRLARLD
#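 AlphaScreen read-out: biotin-H3K9 peptide (500 nM) methylation by 20 nM enzyme with 20 uM SAM, 2 h at room temperature after 15 min compound preincubation; anti-monomethyl H3K9 antibody plus donor/acceptor beads, 10 min dark.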
# HP1b chromo inh = HP1-beta chromodomain-methylated histone interaction inhibition | P83916 | AlphaScreen HP1-beta / biotin-H3K9me3 peptide binding | Potency, µM (highest dose often 114 µM), for inactives: at the highest dose activity change, negative = inhibition, hits mostly inhibitors | actives 0.56% (n = 390,000) | AID 540317; note: nearly all actives have a fitted effect of over 70% in size
# Target sequence (P83916 whole entry, looked up): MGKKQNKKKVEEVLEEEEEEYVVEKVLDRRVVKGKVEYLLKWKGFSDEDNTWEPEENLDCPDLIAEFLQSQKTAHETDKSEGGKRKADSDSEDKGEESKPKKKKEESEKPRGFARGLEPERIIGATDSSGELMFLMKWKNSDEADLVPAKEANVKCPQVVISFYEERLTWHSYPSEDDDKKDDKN
#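 Compound inhibition of the preformed complex between 50 nM HP1-beta and 50 nM biotinylated H3K9me3 peptide was read by AlphaScreen. Buffer was PBS pH 7.4 with 0.01% Tween-20. Incubations ran 30 min at room temperature, with 10 ug/mL donor/acceptor beads.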
# 12-LOX inh = inhibitors of human 12S-lipoxygenase ALOX12; AID 1671190; actives 1.1% (n = 580,000); P18054; Potency, µM (titrated, usually from 108 µM), inactives show at the highest dose activity change, negative = inhibition, actives largely listed as inhibitors; purified 12hLO, xylenol orange hydroperoxide absorbance; note: % is set by controls: 0 for no effect and ±100 for the full control effect
#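 Hydroperoxide product was detected by ferrous iron/xylenol orange as the 573 to 405 nm absorbance ratio. Arachidonic acid at 40 uM (final) was turned over for 30 min at room temperature by 150 nM human 12hLO, pH 7.0 Hepes buffer, after 15 min compound preincubation.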
# Starred values were filed as active, the others as inactive; ? = inconclusive; . = not tested or not shown; [ ] = remark or other dose. Calls come from the whole dose curve; as a rule, active = well fitted curve in the direction sought with a large enough effect; inconclusive = small, poorly fitted or top-dose-only effect, or another doubt; inactive = no such curve, though single readings can be large; an effect the other way counts as inactive or inconclusive. Potency is the fitted concentration of half-maximal effect.
SMILES,PLK1 PBD block,JMJD2A Tudor,BAZ2B inh,G9a block,HP1b chromo inh,12-LOX inh
C=CCn1c(SCC(=O)O)nnc1-c1ccc(C(C)(C)C)cc1,-3%,0%,-2%,32µM*,54%,?
O=C(O)C(Cc1ccc(Cl)cc1)Sc1nc2ccccc2[nH]1 (stereo not drawn),?,-2%,-1%,50µM*,-11%,?
COc1ccc(OC)c(NC(=O)Nc2ccc3c(c2)CCC3)c1,5%,-32%,-30%,.,2%,-21%
CCCCC(=O)N1C[C@@H](CO)[C@H](c2nc(-c3ccncc3)no2)C1,.,.,.,.,.,36%
Nc1cc(N)cc(Cc2ccccc2)c1,-7%,.,.,.,.,?
COc1cc(/C=C2/C(=N)N3C(=NC2=O)SN=C3S(=O)(=O)C(C)C)ccc1OC(=O)c1ccco1,21µM*,-31%,56µM*,40µM*,-7%[57 µM],?
CN(C)c1ccc(C2(c3ccc(N(C)C)cc3)OC(=O)c3cc(N)ccc32)cc1,-1%,28µM*,18µM*,16%[2.33 µM],16µM*,?
CCOC(=O)c1c(CN2CCN(c3ccccc3)CC2)oc2ccc(O)cc12,4%,?,?,40µM*,-2%,-12%
Cc1cc(/C=C(\C#N)C(=O)NCc2cccs2)c(C)n1-c1ccccc1F,27µM*,-8%[11.4 µM],-27%,-33%,-23%,-29%[57.4 µM]
CCN1CCCC1=O,.,.,.,19%[59 µM],.,?
Cc1cc2cc(CNC(=O)c3ccc(S(=O)(=O)N4CCCCC4)cc3)ccc2n1C,-5%,-8%,-32%,50µM*,31%,?
CCOC(=O)c1nnn2c1nc(N1CCN(C)CC1)c1ccccc12,-13%,-5%,-2%,.,8%,0%
O=C(N/N=C/c1ccc(O)c([N+](=O)[O-])c1)c1ccncc1,-9%,-14%,23%,.,29%,0%
O=C1N/C(=N/O)S/C1=C/c1cccnc1,24µM*,-14%,?,.,0%,0%
C#CCOc1ccc(C2C(C#N)=C(N)Oc3cc(O)ccc32)cc1 (stereo not drawn),18%,-20%,-12%,21%[0.501 µM],28%,28µM*
Nc1nc(-c2ccccc2)cn1/N=C/c1ccccc1,-14%,-34%,-24%,50µM*,?,8%
CC(=NNC(=S)SCc1ccccc1)c1ccccn1,-9%,20µM*,.,.,-15%,?
CCC1(C2CCN(C(=O)c3cc(F)ccc3F)CC2)NC(=O)N(CCc2scnc2C)C1=O (stereo not drawn),.,.,.,.,.,13%
CC1(C)CC(N2CCN(c3ccccc3)CC2)=CC(=[N+]2CCCC2)C1,3%,?,5%,45µM*,38%,?
CN(C)c1ccnc(-n2cccc2/C=N/OCc2ccc(F)cc2Cl)c1C#N,-9%,-11%,3%,-71%,7%,2%
O=C(Oc1ccc(F)c(F)c1)c1ccc2c(=O)n3c(nc2c1)CCC3,0%,1%,-4%,?,36%,-22%
O=C(NN1C(=O)/C(=C/c2ccc(O)c([N+](=O)[O-])c2)SC1=S)c1ccccc1Cl,-25%,?,35µM*,14µM*,?,?
Cc1ccc(NC(=O)c2cnccn2)cc1S(=O)(=O)N1CCCCCC1,-3%,-29%,.,.,21%,-9%
CCOC(=O)C1=C(C)C(c2ccc(OC)cc2)NC(=S)N1 (stereo not drawn),6µM*,-85%[57.1 µM],1%,-43%[59 µM],-14%,0%
CC1CCC(NC(=O)c2nn(C)c(=O)c3ccccc23)CC1 (stereo not drawn),-8%,.,.,.,.,18%
SMILES,PLK1 PBD block,JMJD2A Tudor,BAZ2B inh,G9a block,HP1b chromo inh,12-LOX inh
CCN(CC)C(=O)CSc1nnc(-c2ccccn2)n1-c1ccc(C)c(C)c1,1%,?,45µM*,-7%[59 µM],50%,1%
O=C(c1cccnc1)N1CCN(CCCc2ccccc2)CC1,3%,5µM*,.,?,56µM*,?
CCOC(=O)c1sc(NC(=O)N2CCN(CCO)CC2)c(C(=O)OCC)c1C,.,.,.,.,.,0%
O=C1NC(=Nc2ccc3ccccc3c2)S/C1=C/c1ccco1,-29%,?,20µM*,50µM*,9%,32µM*
CC(=O)N/C(=C\c1ccccc1)C(=O)OCC(=O)Nc1cc(S(=O)(=O)N(C)C)ccc1Cl,-22%,-15%,-1%,-48%,24%,-4%
CCC(=O)Nc1ccc(NCc2ccc(-c3ccccc3)cc2)cc1,6%,?,-27%,25µM*,4%,59%
CN(C)C[C@@H]1CN(c2ccccn2)C[C@H]1NC(=O)c1ccc(C#N)cc1,.,.,.,.,.,15%
CC(Cl)C(=O)NN=C(c1ccccc1)c1ccccc1 (stereo not drawn),5%,-12%,-7%,15%[59 µM],41%,6%
COc1cc(=O)n2c(c1C(=O)NC(C)c1ccco1)CCN(CC=C(C)C)CC2 (stereo not drawn),.,.,.,.,.,7%
CCN(c1ccccc1)c1nnc(NC(=O)Nc2ccccc2)s1,.,.,.,.,.,-18%
Oc1cccc(O)c1,.,.,.,-38%[2.33 µM],.,.
COc1cc(/C=C2/C(=N)N3C(=NC2=O)SN=C3S(C)(=O)=O)ccc1OC(=O)c1ccco1,?,?,?,?,5%,?
O=C(c1ccccc1F)N1CCCC2(CC(c3cccc(C(F)(F)F)c3)=NO2)C1 (stereo not drawn),.,.,.,.,.,42%
O=C(CC1C(=O)NCCN1Cc1ccccc1C(F)(F)F)NCCn1cccn1 (stereo not drawn),-4%,-14%,-30%,35µM*,28%,-13%
